# Rows were chosen to be rich in hits. Some 22% of all compounds tested hit in one or more screens of this group.
# Shiga toxin inh: blocks Shiga toxin action in Vero cells | Vero cells, Shiga toxin protein synthesis inhibition reporter | inhibition, % at 38.7 µM | hit rate 9.2% among 290,000; in the data active means inhibition mostly above about 28%, no sharp cut-off; inactive means mostly below about 43%; further: 0% is about no effect
# Pf growth 96h: P. falciparum growth inhibition at 96 hours. P. falciparum luciferase reporter growth, 96 h. Potency, µM (doses to about 28.7 µM), for the others: top-dose activity change, negative = inhibition, most hits filed as inhibitors. hit rate 6.9% among 320,000. AID 504834; further: potency means the concentration at half of the fitted maximal effect; on the % scale 0 is the no-effect control and ±100 the full control effect
#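 Erythrocytes infected with luciferase-expressing P. falciparum were dispensed at 2% hematocrit and 0.05% parasitemia (final), then incubated with compounds 96 hours at 37 C in 5% CO2. Luminescence after detection reagent addition reported growth.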
# CHX counter: affects cycloheximide protein synthesis inhibition readout, counter-screen; cell reporter, cycloheximide protein synthesis inhibition counterscreen; hit rate 12% among 300,000; max response, %; in the data active means max response mostly above about 13%, no sharp cut-off; inactive means mostly below about 14%; further: read at 38.3 µM for the half of the compounds with a filed dose; 0% is about no effect
# LmPK inh: inhibitors of Leishmania mexicana pyruvate kinase | AID 1721 | hit rate 0.37% among 290,000 | purified LmPK, Kinase-Glo ATP luminescence, 1 h | Potency, µM (top dose mostly 57.5 µM), for the others: at the highest dose activity change, negative = inhibition, most hits filed as inhibitors; further: potency means the concentration at half of the fitted maximal effect; on the % scale 0 is the no-effect control and ±100 the full control effect
# Target sequence (Q27686 whole entry, looked up): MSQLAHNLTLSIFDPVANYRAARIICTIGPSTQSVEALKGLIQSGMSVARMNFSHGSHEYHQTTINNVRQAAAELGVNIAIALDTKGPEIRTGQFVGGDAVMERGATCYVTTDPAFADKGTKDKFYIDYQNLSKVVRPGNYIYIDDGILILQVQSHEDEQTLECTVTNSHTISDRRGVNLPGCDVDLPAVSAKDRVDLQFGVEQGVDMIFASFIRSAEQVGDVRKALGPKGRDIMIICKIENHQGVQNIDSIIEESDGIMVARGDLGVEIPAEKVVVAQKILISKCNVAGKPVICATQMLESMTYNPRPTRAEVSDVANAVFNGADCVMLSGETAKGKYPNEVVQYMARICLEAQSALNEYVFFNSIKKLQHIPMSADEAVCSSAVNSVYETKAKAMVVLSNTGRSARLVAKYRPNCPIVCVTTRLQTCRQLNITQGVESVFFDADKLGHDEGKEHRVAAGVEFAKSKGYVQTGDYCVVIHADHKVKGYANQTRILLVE
#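 0.1 nM LmPK, 0.5 mM PEP, 0.1 mM ADP; 50 mM imidazole pH 7.2, 7 mM MgCl2, 50 mM KCl; 1 h RT. Kinase-Glo luminescence readout, normalized to no-enzyme (full inhibition) and uninhibited wells.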
# Pf growth 48h: P. falciparum growth inhibition at 48 hours (one generation); P. falciparum luciferase growth in erythrocytes, 48 h; Potency, µM (highest dose often 28.7 µM), inactives show at the highest dose activity change, negative = inhibition, hits mostly inhibitors; hit rate 5.9% among 310,000; AID 504832; further: potency means the concentration at half of the fitted maximal effect; on the % scale 0 is the no-effect control and ±100 the full control effect
#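 Read-out is firefly luciferase luminescence from an integrated reporter in P. falciparum, so falling signal marks reduced parasite growth. Infected erythrocytes were at 2% hematocrit and 0.1% parasitemia (final) in Albumax-supplemented RPMI 1640.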
# * hit, by the source's call; ? = inconclusive; nt = not tested or not shown; [ ] = dose if it differs, or a comment. Unless noted, the call rests on the fitted dose curve; in most records, active means well fitted inhibition curve with a large enough effect; inconclusive means small, poorly fitted or top-dose-only effect, or another doubt; inactive means no such curve, though single readings can be large or run the other way.
SMILES,Shiga toxin inh,Pf growth 96h,CHX counter,LmPK inh,Pf growth 48h
CN(CC(=O)N1CCN(c2ncccn2)CC1)S(=O)(=O)c1ccc(Cl)cc1,11,2%,21*,12%,25%
CC(C)OCCCNC(=O)CN1C(=O)/C(=C/c2ccccc2)Sc2ccccc21,0,?,-2,-1%,-17%
COC(=O)CCC[C@H]1CC2(C[C@H](CCCO[Si](C)(C)C(C)(C)C)N1C(=O)OC(C)(C)C)OCCO2,nt,32%,nt,nt,?
O=S(=O)(c1cccc(-c2cn3cc(Cl)ccc3n2)c1)N1CCOCC1,7,nt,-1,-6%,-20%
CC(=O)N(c1ccc2oc(=O)sc2c1)S(=O)(=O)c1ccccc1,-1,15%,-3,3%,-17%
Clc1cccc(Cl)c1C1=NOC(c2nnc(-c3ccccc3)o2)C1 (stereo not given),108*,-3%,50*,1%,0%
CCN(CC)S(=O)(=O)c1cccc(NC(=O)c2ccccc2Br)c1,30,?,-1,7%,10µM*
COc1ccc(N=Nc2cc(C)ccc2O)cc1,82*,364%,48*,?,229%
CC(OC(=O)c1ccccc1C(=O)N(C)Cc1ccccc1)C(=O)NC1(C#N)CCCCC1 (stereo not given),nt,?,nt,nt,10µM*
COc1ccccc1OC(C)C(=O)N(Cc1ccco1)C1CCS(=O)(=O)C1 (stereo not given),25*,?,14*,-7%,33%
COc1ccc(/C=N/Nc2cc(C)nc3ccc(Br)cc23)cc1,-20,0.47µM*,-4,2%,0.26µM*
O=C(CN(Cc1ccc(F)cc1)C(=O)CCC(=O)Nc1ccccn1)NCCc1ccccc1,-6,?,-7,-9%,-11%
Cc1nc2ccccc2c2c1C(=O)N(c1cccc(C(=O)O)c1)C2=O,-27,12%,6,-3%,4%
O=C(/C=C/c1ccc([N+](=O)[O-])s1)N1CCN(c2ccccc2)CC1,-9,?,-2,-3%,?
Cc1cc(C)n2nc(C(=O)Nc3ccc(S(=O)(=O)N4CCCC4)cc3)nc2n1,2,2.3µM*,2,-2%,128%
Cc1cc(=O)n2nc(N3CCCC3C(=O)Nc3cccc(F)c3)sc2n1 (stereo not given),-1,?,-3,-4%,18%
CN1CCN(CCCNC(=O)c2ccc(CS(=O)(=O)c3ccc(Br)cc3)o2)CC1,12,8.3µM*,-3,1%,nt
C/C(=N/NC(=O)c1ccc2c(c1)OCCO2)c1ccc([N+](=O)[O-])cc1,21*,43%,15*,2%,32%
CCn1c(=O)c(C(=O)NCCc2ccc(OC)c(OC)c2)c(O)c2ccccc21,-13,10µM*,-1,0%,?
CCCN(C(=O)CSc1nc2cc(S(=O)(=O)N(CC)CC)ccc2o1)C1CCS(=O)(=O)C1 (stereo not given),nt,5.2µM*,nt,nt,?
Cc1c([N+](=O)[O-])cc(C(=O)Nc2ccc(Cc3ccncc3)cc2)cc1[N+](=O)[O-],-9,-4%,-3,3%,13µM*
CC1(C)CCC[C@@]2(C)CC=C(C(=O)O)[C@@H]3C[C@]312,nt,3%,nt,nt,-12%
COc1ccc(-c2nc(=S)c3ccc4ccccc4c3[nH]2)cc1,-5,25%,-2,-1%,?
CCCCc1c(O)nc(SCC(=O)N2CCCCC2)[nH]c1=O,65,37%,17*,1%,22%
CC(C)c1ccc(/C=N/NC(=O)C2CCCC2)cc1,88*,?,80*,-4%,108%
SMILES,Shiga toxin inh,Pf growth 96h,CHX counter,LmPK inh,Pf growth 48h
CCS(=O)(=O)N1CCC(c2nc(-c3ccc(C)cc3)no2)CC1,74*,?,55*,-3%,78%
CCOC(=O)N1CCC(NC(=O)c2cc3sccc3n2CC)CC1,8,5.2µM*,-2,2%,15%
Cc1cc(NC(=O)CN2C(=O)NC(c3ccccc3)(c3ccc(C)c(C)c3)C2=O)no1 (stereo not given),nt,4.1µM*,nt,nt,?
COc1ccc(N2CCN(C(=O)CSc3nnc4c(C)cc5c(C)cc(C)cc5n34)CC2)cc1,-8,-4%,-1,1%,2.9µM*
CC1CCN(c2cc(N3CCOCC3)c([N+](=O)[O-])cc2F)CC1,5,15µM*,-3,5%,?
CCCC[C@H]1COCCS(=O)(=O)N1Cc1ccccc1F,7,4%,4,-3%,1%
Cc1nc(Oc2ccccc2)c2ccccc2n1,-4,-24%,-3,-1%,-12%
CCCCN(C)C(=O)CCC(=O)Nc1ccc2nc(N3CCOCC3)cc(C)c2c1,20,?,29*,4%,23%
CCOc1ccc(S(=O)(=O)Nc2nc3ccccc3nc2Nc2ccc(N3CCOCC3)cc2)cc1,4,?,13*,3%,11%
CC1CCN(CCNC(=O)C2CCCN(S(=O)(=O)c3cccc4nsnc34)C2)CC1 (stereo not given),-3,?,-4,1%,?
CCOC(=O)CSc1nc2cc3c(cc2cc1C#N)OCCO3,91*,15%,33*,5%,95%
COc1cc(OC)cc(-c2nnc3n2N=C(c2cc(OC)ccc2OC)CS3)c1,-6,nt,-2,nt,nt
O=C(O)c1cccc(NC(=O)c2ccc(COc3ccc(Cl)cc3)cc2)c1,13,12%,0,-2%,80%
CC(C)c1ccc(C(=O)NC(=S)Nc2ccc3[nH]c(=O)[nH]c3c2)cc1,5,32%,-2,-2%,-23%
CCc1c(C)sc(NC(=O)c2cc(C(C)C)on2)c1C#N,55*,55%,13*,9%,23%
COc1cc(NC(=S)N2CCCC2)cc(OC)c1,-7,-25%,2,-6%,17%
Nc1cc(OCC(F)(F)F)cc([N+](=O)[O-])c1,-6,19%,-3,-2%,23%
CCOC(=O)C1(Cc2cccc(OC)c2)CCCN(C(=O)c2cc(C)oc2C)C1 (stereo not given),76*,15%,39*,7%,?
O=C(Nc1nnc(SCC(=O)N2CCCc3ccccc32)s1)c1ccc2ccccc2c1,58*,-5%,37*,-3%,22%
O=C(NCc1ccc2c(c1)OCO2)Nc1ccc(Cl)cc1,24,?,25*,-7%,13%
O=C(NCC1CCCO1)c1cccc2ccccc12 (stereo not given),-6,?,-3,-1%,8%
CCN(CC)C(=O)Cn1c(=O)c2ccccc2n2c(=S)sc(-c3cccc(C)c3)c12,0,2.1µM*,-4,4%,?
O=C(N/N=C/c1ccc(OC(F)F)cc1OC(F)F)c1ccc(Br)cc1,8,?,-1,8%,-27%
CN(C)CCC(=O)c1cccc(Br)c1,8,-5%[5.75 µM],11,3%,0%
O=C(COC(=O)c1ccc[n+]([O-])c1)Nc1c(Br)cc([N+](=O)[O-])cc1Br,10,9%,3,-1%,-4%
SMILES,Shiga toxin inh,Pf growth 96h,CHX counter,LmPK inh,Pf growth 48h
CCCS(=O)(=O)N1CCCC(C(=O)c2ccccc2OC)C1 (stereo not given),17,-14%,6,1%,43%
O=C(Cn1c(=O)n(Cc2ccco2)c(=O)c2c3c(sc21)CCCCC3)c1ccccc1,57*,0%,12,0%,-11%
CCc1ccccc1NC(=O)c1cnn(-c2ccccc2)c1C,36*,?,16*,-7%,0%
O=C(c1cccs1)N1CCc2ccccc2C1,1,22%,-2,0%,13%
O=C(Oc1ccc2[nH]cc(CCN3C(=O)c4ccccc4C3=O)c2c1)c1ccco1,41,-28%,27*,-2%,24%
Cn1c(CNC(=O)c2ccco2)nnc1SCC(=O)c1ccc(Br)cc1,18,-8%,-12,6%,37%
CC(C)(CN1CCNCC1)NS(=O)(=O)c1ccc(Cl)cc1,nt,?,nt,nt,9.3µM*

# Screens deposited in PubChem BioAssay by National Center for Advancing Translational Sciences (NCATS).
